Laboratory results taken from PubChem BioAssay AID1159580 (chemical genetic matrix, 2015).
Hit rate of the full screen: of about 5,500 compounds, about 2,000 (36%) were called active. Roughly 18% stayed inconclusive and do not appear here. No stated cut-off is given here; in the data, active means normalized growth mostly below about 0.91 (no sharp cut-off); inconclusive means no clear call, values can overlap the other calls; inactive means mostly above about 0.92. Some of the results follow.

Assay: chemical genetic growth profiling, strain panel (AID 1159580);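 further: tested at 20 µM; growth read once vehicle control cultures reached saturation at 30 °C; 1 = growth at the plate median or of vehicle wells; lower values mean less growth of the strain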
Details: S. cerevisiae deletion strains, growth OD
[1] = locus YAL013W, strain DEP1, hits give low values
[2] = locus YCL061C, strain MRC1, hits give low values
[3] = locus YGR078C, strain PAC10, hits give low values
[4] = locus YHR030C, strain SLT2, hits give low values
[5] = locus YJL095W, strain BCK1, hits give low values
[6] = locus YJL187C, strain SWE1, hits give low values
[7] = locus YMR307W, strain GAS1, hits give low values
[8] = locus YNL322C, strain KRE1, hits give low values
[9] = locus YPL055C, strain LGE1, hits give low values
[10] = locus YPL241C, strain CIN2, hits give low values
[11] = locus YBR229C, strain ROT2, hits give low values
[12] = locus YDL101C, strain DUN1, hits give low values
[13] = locus YEL061C, strain CIN8, hits give low values
[14] = locus YGR229C, strain SMI1, hits give low values
[15] = locus YJR043C, strain POL32, hits give low values
[16] = locus YKL190W, strain CNB1, hits give low values
[17] = locus YLR039C, strain RIC1, hits give low values
[18] = locus YLR262C, strain YPT6, hits give low values
[19] = locus YOL006C, strain TOP1, hits give low values

Measured: normalized growth

Nc1nnc(-c2cccc(Cl)c2Cl)c(N)n1
inactive: [1] 0.995 | locus YAL021C, strain ccr4, hits give low values 1.01 | locus YAL026C, strain drs2, hits give low values 1.02 | locus YAL030W, strain snc1, hits give low values 1.03 | locus YAL040C, strain CLN3, hits give low values 0.986 | locus YBL061C, strain skt5, hits give low values 1.02 | locus YBR009C, strain hhf1, hits give low values 1.03 | locus YBR023C, strain chs3, hits give low values 1.02 | locus YBR171W, strain sec66, hits give low values 1.04 | locus YBR231C, strain swc5, hits give low values 1.03 | locus YBR279W, strain paf1, hits give low values 1.02 | locus YCL011C, strain gbp2, hits give low values 1.02 | locus YCL016C, strain dcc1, hits give low values 1.01 | locus YCL061C, strain MRC1 (second series), hits give low values 1.01 | [2] 1.02 | locus YCL069W, strain vba3, hits give low values 1.02 | locus YCR088W, strain abp1, hits give low values 1.02 | locus YDL005C, strain med2, hits give low values 1.02 | locus YDL040C, strain nat1, hits give low values 1.02 | locus YDR001C, strain nth1, hits give low values 1.02 | locus YDR069C, strain doa4, hits give low values 1.04 | locus YDR137W, strain rgp1, hits give low values 1.02 | locus YDR159W, strain sac3, hits give low values 1.03 | locus YDR195W, strain ref2 1.03 | locus YDR297W, strain sur2, hits give low values 1.02 | locus YDR334W, strain swr1, hits give low values 1.02 | locus YDR335W, strain msn5, hits give low values 1.02 | locus YDR363W, strain ESC2, hits give low values 0.985 | locus YDR392W, strain spt3, hits give low values 0.987 | locus YEL003W, strain gim4, hits give low values 1.02 | locus YEL037C, strain rad23, hits give low values 1.01 | locus YEL061C, strain CIN8 (second series), hits give low values 1.02 | locus YER002W, strain NOP16, hits give low values 0.976 | locus YER015W, strain faa2, hits give low values 1.03 | locus YER016W, strain bim1, hits give low values 1.02 | locus YER111C, strain swi4, hits give low values 1.03 | locus YER155C, strain BEM2 (second series), hits give low values 1.04 | locus YFR010W, strain ubp6, hits give low values 1.01 | locus YGL167C, strain pmr1, hits give low values 1.02 | locus YGL173C, strain kem1, hits give low values 1.03 | locus YGL227W, strain vid30, hits give low values 1.03 | locus YGL240W, strain doc1, hits give low values 1.03 | locus YGL253W, strain hxk2, hits give low values 1.02 | [3] 1.01 | locus YHR013C, strain ard1, hits give low values 1.05 | locus YHR027C, strain rpn1, hits give low values 1.02 | [4] 1 | locus YHR079C, strain IRE1, hits give low values 0.995 | locus YHR142W, strain chs7, hits give low values 1.02 | locus YJL092W, strain hpr5, hits give low values 1.01 | locus YJL095W, strain BCK1 (second series), hits give low values 1.02 | [5] 0.997 | locus YJL115W, strain asf1, hits give low values 1.03 | locus YJL129C, strain trk1, hits give low values 1.04 | locus YJL154C, strain vps35, hits give low values 1.02 | locus YJL164C, strain tpk1, hits give low values 1.02 | locus YJL166W, strain qcr8, hits give low values 1.03 | [6] 1.02 | locus YJR066W, strain TOR1, hits give low values 0.949 | locus YKL160W, strain elf1, hits give low values 1.03 | locus YKR026C, strain gcn3, hits give low values 1 | locus YKR091W, strain srl3, hits give low values 1.02 | locus YLL001W, strain dnm1, hits give low values 0.997 | locus YLL026W, hits give low values 1.02 | locus YLL041C, strain sdh2, hits give low values 1.02 | locus YLR027C, strain aat2, hits give low values 1.03 | locus YLR113W, strain HOG1, hits give low values 0.966 | locus YLR221C, strain rsa3, hits give low values 1.02 | locus YLR258W, strain gsy2, hits give low values 1.02 | locus YLR262C, strain YPT6 (second series), hits give low values 1.02 | locus YLR320W, strain mms22, hits give low values 1.03 | locus YLR342W, strain FKS1, hits give low values 1.02 | locus YLR357W, strain rsc2, hits give low values 1.07 | locus YLR370C, strain arc18, hits give low values 1.02 | locus YLR384C, strain iki3, hits give low values 1.02 | locus YML120C, strain ndi1, hits give low values 0.994 | locus YMR058W, strain fet3, hits give low values 1.02 | locus YMR125W, strain sto1, hits give low values 1.05 | locus YMR129W, hits give low values 1.02 | locus YMR205C, strain PFK2, hits give low values 1.03 | locus YMR231W, strain pep5, hits give low values 1.01 | [7] 1.01 | locus YNL071W, strain lat1, hits give low values 1.01 | locus YNL175C, strain NOP13, hits give low values 0.986 | locus YNL183C, strain NPR1, hits give low values 0.949 | locus YNL197C, strain WHI3, hits give low values 0.991 | locus YNL209W, strain ssb2, hits give low values 1.02 | locus YNL224C, strain SQS1, hits give low values 0.981 | locus YNL248C, strain rpa49, hits give low values 1.02 | locus YNL322C, strain KRE1 (second series), hits give low values 1.02 | [8] 1.01 | locus YNR049C, strain mso1, hits give low values 1.03 | locus YOR001W, strain rrp6, hits give low values 1.02 | locus YOR070C, strain gyp1, hits give low values 1.02 | locus YOR080W, strain dia2, hits give low values 1.03 | locus YOR083W, strain WHI5 (second series), hits give low values 0.992 | locus YOR083W, strain WHI5, hits give low values 1.01 | locus YOR106W, strain vam3, hits give low values 1.03 | locus YOR231W, strain MKK1, hits give low values 1.01 | locus YOR265W, strain rbl2, hits give low values 1.02 | locus YOR270C, strain vph1, hits give low values 1.08 | locus YOR290C, strain snf2, hits give low values 1.04 | locus YPL051W, strain arl3, hits give low values 1.02 | [9] 0.994 | locus YPL078C, strain atp4, hits give low values 1.01 | locus YPL106C, strain sse1, hits give low values 1.02 | locus YPL240C, strain hsp82, hits give low values 1.02 | [10] 1 | locus YPL256C, strain CLN2, hits give low values 0.989

CSC(=NCc1cccnc1)NC#N
inactive: [1] 0.991 | [11] 1 | [2] 1 | [12] 1 | locus YDR150W, strain NUM1, hits give low values 0.997 | [13] 0.993 | [3] 1 | [14] 1 | [4] 1.01 | locus YHR087W, strain rtc3, hits give low values 1 | [6] 0.994 | [15] 0.986 | locus YJR075W, strain HOC1, hits give low values 0.998 | [16] 0.998 | [17] 1 | locus YLR058C, strain SHM2 (second series), hits give low values 0.992 | locus YLR085C, strain ARP6, hits give low values 1.02 | [18] 1.01 | locus YML094W, strain GIM5, hits give low values 1.06 | locus YMR219W, strain ESC1, hits give low values 1 | locus YMR263W, strain SAP30, hits give low values 0.992 | locus YNL153C, strain GIM3, hits give low values 1.01 | locus YNL298W, strain CLA4 (second series), hits give low values 1.01 | [8] 0.998 | locus YNR030W, strain Alg12, hits give low values 1 | [19] 1.03 | [9] 0.994 | [10] 0.987 | locus YPR135W, strain CTF4, hits give low values 1.01

COC(=O)C[C@H]1C(C)(C)C(=O)[C@@H]2CC3=C4CC(OC)O[C@@H](c5ccoc5)[C@]4(C)CCC3[C@@]1(C)C2=O (stereo partly specified)
inactive: locus YBR021W, strain FUR4, hits give low values 1.01 | [11] 0.994 | locus YCL029C, strain bik1, hits give low values 0.987 | locus YDL035C, strain GPR1, hits give low values 1.02 | locus YDL074C, strain BRE1, hits give low values 1.01 | [12] 1.01 | locus YDL134C, strain PPH21, hits give low values 1 | locus YDL185W, strain tfp1, hits give low values 1 | locus YDL192W, strain arf1, hits give low values 1 | locus YDR101C, strain arx1, hits give low values 0.995 | locus YDR162C, strain NBP2, hits give low values 1 | locus YDR318W, strain mcm21, hits give low values 0.998 | locus YDR388W, hits give low values 0.991 | locus YDR502C, strain sam2, hits give low values 0.989 | [13] 0.999 | locus YER110C, hits give low values 0.994 | locus YER155C, strain BEM2, hits give low values 1.01 | locus YER167W, strain BCK2, hits give low values 1.01 | locus YGL078C, strain dbp3, hits give low values 1.01 | locus YGL086W, strain mad1, hits give low values 0.995 | locus YGL248W, strain PDE1, hits give low values 1.01 | [3] 1.01 | locus YGR135W, strain pre9, hits give low values 0.99 | [14] 1.03 | locus YGR252W, strain gcn5, hits give low values 1.01 | [4] 1 | locus YHR079C, strain IRE1 (second series), hits give low values 0.996 | locus YHR094C, strain hxt1, hits give low values 0.993 | locus YHR129C, strain ARP1, hits give low values 1.01 | locus YHR200W, strain rpn10, hits give low values 0.997 | locus YIL066C, strain RNR3, hits give low values 1.01 | locus YIL073C, strain SPO22, hits give low values 0.995 | locus YIL125W, strain kgd1, hits give low values 0.998 | locus YIR030C, strain dcg1, hits give low values 1 | [5] 1.01 | locus YJL134W, strain LCB3, hits give low values 1.01 | locus YJL168C, strain set2, hits give low values 0.996 | locus YJL187C, strain SWE1 (second series), hits give low values 1.01 | [15] 1.02 | locus YKL009W, strain mrt4, hits give low values 0.984 | locus YKL068W, hits give low values 1 | locus YKL085W, strain MDH1 (second series), hits give low values 1 | locus YKL085W, strain MDH1, hits give low values 1 | [16] 1.01 | locus YKR001C, strain vps1, hits give low values 1 | [17] 0.969 | locus YLR058C, strain SHM2, hits give low values 1 | locus YLR102C, strain apc9, hits give low values 1 | [18] 0.982 | locus YLR268W, strain sec22, hits give low values 1.01 | locus YLR330W, strain CHS5, hits give low values 1 | locus YLR342W, strain FKS1 (second series), hits give low values 0.991 | locus YLR371W, strain rom2, hits give low values 1 | locus YLR418C, strain cdc73, hits give low values 0.992 | locus YML016C, strain PPZ1, hits give low values 1 | locus YML032C, strain rad52, hits give low values 0.997 | locus YML124C, strain tub3, hits give low values 1 | locus YMR078C, strain ctf18, hits give low values 0.99 | locus YMR223W, strain ubp8, hits give low values 1.01 | [7] 1.03 | locus YNL067W, strain RPL9B, hits give low values 1.01 | locus YNL233W, strain BNI4, hits give low values 1.04 | locus YNL250W, strain rad50, hits give low values 0.986 | locus YNL271C, strain bni1, hits give low values 1 | locus YNL298W, strain CLA4, hits give low values 0.984 | locus YNL307C, strain MCK1, hits give low values 0.985 | locus YNR052C, strain pop2, hits give low values 1.01 | [19] 1.06 | locus YOL012C, strain htz1 1.32 | locus YOL147C, strain pex11, hits give low values 0.995 | locus YOR061W, strain CKA2, hits give low values 0.999 | locus YOR069W, strain VPS5, hits give low values 1.01 | locus YOR136W, strain idh2, hits give low values 0.999 | locus YOR144C, strain elg1, hits give low values 0.988 | locus YOR184W, strain ser1, hits give low values 1.01 | locus YOR316C, strain cot1, hits give low values 1 | [9] 1.03 | [10] 1 | locus YPR119W, strain clb2, hits give low values 1.01 | locus YPR141C, strain kar3, hits give low values 0.999 | locus YPR163C, strain tif3, hits give low values 0.996 | locus YPR167C, strain met16, hits give low values 1 | strain wtn01, hits give low values 1.01
